Several values for one entry are separate records, joined by “and”; a condition that tells them apart may be missing. Equal entries are not always repeated. Results filed as inconclusive are left out. Activity calls are given as the source filed them. Unless noted, calls follow the shape of the dose curve; as a rule, active = well fitted curve in the direction sought with a large enough effect; inconclusive = small, poorly fitted or top-dose-only effect, or another doubt; inactive = no such curve, though single readings can be large; an effect the other way counts as inactive or inconclusive.
Assays:
[1] = qHTS assay for small molecule antagonists of the retinoid-related orphan receptor gamma (ROR-gamma) signaling pathway - cell viability counter screen (AID 720652; active = well fitted curve in the direction sought with a large enough effect in the repeat runs; an effect the other way counts as inactive or inconclusive;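 also: CHO reporter cells with doxycycline-induced ROR-gamma expression; compound exposure lasted 16 hr before ATP read; % is scaled to controls: 0 for no effect and ±100 for the full control effect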)
Summary of the method: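 Cytotoxicity counter screen: intracellular ATP (CellTiter-Glo luminescence) measured in the doxycycline-induced CHO RORE-luciferase reporter line after 16 hr compound exposure at 37 C, 5% CO2.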

[2] = qHTS assay for small molecule agonists of the antioxidant response element (ARE) signaling pathway measured by Nrf2-dependant transcriptional activity - cell viability counter screen (AID 720653; active = well fitted curve in the direction sought with a large enough effect in the repeat runs; an effect the other way counts as inactive or inconclusive; also: % is scaled to controls: 0 for no effect and ±100 for the full control effect); details: ARE-bla HepG2 viability, CellTiter-Glo ATP luminescence, 16 h; stronger effect = lower value
Summary of the method: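 ARE-bla HepG2 cells (2,000/well) rested 5 hrs at 37C/5% CO2, then exposed to compounds in DMSO for 16 hrs. Viability was read in the same wells as intracellular ATP by luminescence, 30 min at room temperature after reagent addition.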

[3] = qHTS Assay for Identifying Gametocytocidal Compounds (AID 743244); also: potency is read from the fitted curve at half-maximal effect;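 as to max response: % is scaled to controls: 0 for no effect and ±100 for the full control effect; actives lower the fluorescent signal which means gametocytes are killed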; details: P. falciparum 3D7 stage III-V gametocytes, alamarBlue, 72 h; max response: stronger effect = lower value
Summary of the method: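 Using 20,000 stage III–V 3D7 gametocytes per well, compounds were incubated 72 h under 37 °C/5% CO2. Viability was then assessed by 24 h alamarBlue reduction, measured fluorometrically at 525/598 nm.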

[4] = qHTS assay for cell viability of HEK293 cells (AID 743288); details: ATP luminescence (CellTiter-Glo), 18 h, stronger effect = lower value; also: % is scaled to controls: 0 for no effect and ±100 for the full control effect; nearly all actives have a fitted effect of over 50% in size
Summary of the method: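 Quantitative high-throughput screen: compounds were pinned onto parental HEK293 cells (2,000 per well) after a minimum 5 h settling at 37 C, incubated 18 h at 37 C, and intracellular ATP measured by luciferase luminescence.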

[5] = qHTS assay for cell viability of the p53RE-bla HCT-116 cell line (AID 743292); also: % is scaled to controls: 0 for no effect and ±100 for the full control effect; nearly all actives have a fitted effect of over 55% in size
Summary of the method: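 Quantitative high-throughput format: compounds in DMSO were pinned onto p53RE-bla HCT-116 cells (4,000/well) and incubated 16 h at 37 C. Total intracellular ATP, read by CellTiter-Glo luminescence, reflects viable cell number.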

[6] = target: T1, Hexokinase-4 (Homo sapiens) + Glucokinase regulatory protein (Homo sapiens) (UniProt P35557+Q14397); assay: qHTS assay for inhibitors of recombinant human GCK-GKRP interaction: Diaphorase-coupled assay (AID 743205)
Summary of the method: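 Inhibitors of the GCK–GKRP complex relieve GKRP suppression of GCK, detected through a G6PDH–diaphorase cascade reducing resazurin. Human GST-GCK and FLAG-GKRP are used at 10 nM with 5 mM glucose and 0.4 mM ATP.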

[7] = target: T1, Hexokinase-4 (Homo sapiens) + Glucokinase regulatory protein (Homo sapiens); assay: qHTS assay for inhibitors of recombinant human GCK-GKRP interaction: ADP-Glo assay (AID 743206);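 also: plate controls were DMSO plus enzyme for no effect and no enzyme for full effect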
Summary of the method: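 Pin-transferred compounds meet a 15 nM GST-GCK/15 nM FLAG-GKRP/2 uM S6P mix (dispense concentrations). ATP is then added to 0.4 mM final with 5 mM glucose, and the reaction runs 60 min at room temperature. ADP is quantified luminescently.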

[8] = qHTS profiling for inhibitors of Plasmodium falciparum (3D7) proliferation (AID 743322; call rule not given here;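 also: infected erythrocytes exposed to compound for 72 h before lysis; 100% = DMSO vehicle wells and 0% = 0.29 µM artemisinin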); details: P. falciparum 3D7 proliferation; at 28.7 µM (top of the series) unless noted
Summary of the method: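 Parasite DNA was quantified by SYBR Green I fluorescence (ex 485, em 535 nm) after overnight lysis in saponin/Triton buffer at room temperature. Cultures at 0.3% parasitemia and 2.5% hematocrit were first exposed to compound for 72 h at 37 C; signals were normalised to artemisinin (0.29 uM) and vehicle wells.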

[9] = qHTS profiling for inhibitors of Plasmodium falciparum (DD2) proliferation (AID 743323; call rule not given here); details: lower = more inhibition; at 28.7 µM (top of the series) unless noted
Summary of the method: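 P. falciparum Dd2-infected erythrocytes (0.3% parasitemia, 2.5% hematocrit) exposed 72 h at 37 C, 5% CO2. Lysis with SYBR Green, overnight at room temperature, fluorescence 485/535 nm; normalized to 0.29 uM artemisinin and DMSO.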

[10] = qHTS profiling for inhibitors of Plasmodium falciparum (HB3) proliferation (AID 743324); details: Plasmodium falciparum HB3 blood-stage proliferation; at 28.7 µM (top of the series) unless noted;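 also: 100% = DMSO vehicle wells and 0% = artemisinin-treated control wells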
Summary of the method: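 SYBR Green fluorescence (485 ex/535 em) of lysed cultures, incubated overnight at room temperature in the dark, quantifies parasite DNA. Infected erythrocytes at 0.3% parasitemia and 2.5% hematocrit were exposed 72 h; values normalized to DMSO and 0.29 uM artemisinin controls.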

T1 sequence (P35557 whole entry, looked up): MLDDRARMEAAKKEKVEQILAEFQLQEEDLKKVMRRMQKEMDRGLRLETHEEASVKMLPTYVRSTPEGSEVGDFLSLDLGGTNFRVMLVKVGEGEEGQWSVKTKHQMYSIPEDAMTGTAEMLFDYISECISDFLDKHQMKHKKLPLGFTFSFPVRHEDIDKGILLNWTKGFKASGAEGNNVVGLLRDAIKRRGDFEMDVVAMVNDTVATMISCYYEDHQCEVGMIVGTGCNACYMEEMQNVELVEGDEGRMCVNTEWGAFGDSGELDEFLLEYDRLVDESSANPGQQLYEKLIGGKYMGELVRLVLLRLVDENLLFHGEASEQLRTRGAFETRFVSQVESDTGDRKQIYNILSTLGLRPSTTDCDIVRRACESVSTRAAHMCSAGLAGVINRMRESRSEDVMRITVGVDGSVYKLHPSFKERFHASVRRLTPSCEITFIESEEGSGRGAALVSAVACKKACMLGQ
T1 sequence (Q14397 whole entry, looked up): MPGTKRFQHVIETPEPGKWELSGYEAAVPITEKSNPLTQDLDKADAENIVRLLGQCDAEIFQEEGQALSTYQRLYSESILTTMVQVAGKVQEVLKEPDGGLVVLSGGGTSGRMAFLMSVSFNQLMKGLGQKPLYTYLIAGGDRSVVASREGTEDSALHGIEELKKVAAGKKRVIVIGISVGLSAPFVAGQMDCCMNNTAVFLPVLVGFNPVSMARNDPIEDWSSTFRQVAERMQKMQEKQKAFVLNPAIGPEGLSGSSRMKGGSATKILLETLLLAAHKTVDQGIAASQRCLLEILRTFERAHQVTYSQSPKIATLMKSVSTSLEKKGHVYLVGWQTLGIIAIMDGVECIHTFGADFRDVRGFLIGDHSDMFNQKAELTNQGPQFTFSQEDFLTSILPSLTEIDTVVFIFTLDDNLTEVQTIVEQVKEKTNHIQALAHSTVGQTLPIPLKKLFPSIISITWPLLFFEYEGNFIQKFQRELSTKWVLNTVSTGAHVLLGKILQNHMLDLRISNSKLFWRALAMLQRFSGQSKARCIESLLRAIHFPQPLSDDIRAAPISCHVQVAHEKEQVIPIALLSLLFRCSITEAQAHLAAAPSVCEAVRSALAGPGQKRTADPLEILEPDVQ

## O=c1ccc2ccccc2o1
[1]
  Potency: inactive
[2]
  max response: 0.83% (inactive) and -14.1% (inactive) and -0.794% (inactive)
[3]
  max response: 15.4% (inactive)
[4]
  max response: 8.9% (inactive) and -9.16% (inactive) and -5.08% (inactive)
[5]
  outcome: inactive

## CC[C@H](C)C(=O)O[C@H]1CCC=C2C=C[C@H](C)[C@H](CC[C@@H]3C[C@@H](O)CC(=O)O3)[C@H]21
[6]
  outcome: inactive
[7]
  outcome: inactive
[3]
  max response: 15.8% (inactive) and 37.7% (inactive)

## CCCCCCc1ccc(O)cc1O
[2]
  max response: -0.701% (inactive) and 2.74% (inactive)
[3]
  max response: 3.3% (inactive)
[4]
  max response: -5.8% (inactive) and 9.71% (inactive)
[5]
  outcome: inactive

## Nc1ccc(C(=O)O)cc1
[1]
  Potency: inactive
[2]
  max response: 2.28% (inactive)
[3]
  max response: -1.31% (inactive)
[4]
  max response: 7.36% (inactive)
[5]
  outcome: inactive

## Oc1ccc(Cl)cc1Sc1cc(Cl)ccc1O
[1]
  Potency: inactive
[3]
  max response: 6.07% (inactive)
[5]
  outcome: inactive

## CC(C)(C)CC(C)(C)c1ccc(OCCOCC[N+](C)(C)Cc2ccccc2)cc1
[1]
  Potency: inactive
[3]
  Potency: 8.91 µM (active)

## C[C@H]1C[C@H]2[C@@H]3CCC4=CC(=O)C=C[C@]4(C)[C@@]3(Cl)[C@@H](O)C[C@]2(C)[C@@]1(O)C(=O)CO
[2]
  max response: -20.4% (inactive)
[3]
  max response: 3.92% (inactive)
[4]
  max response: -18.8% (inactive)
[5]
  outcome: inactive

## CCC(NC(C)C)C(O)c1ccc(O)c(O)c1 (configuration not stated)
[6]
  outcome: inactive
[7]
  outcome: inactive
[3]
  max response: -4.31% (inactive)

## O=C1OC(c2ccc(O)cc2)(c2ccc(O)cc2)c2ccccc21
[1]
  Potency: inactive
[2]
  max response: 4.44% (inactive) and -20.6% (inactive)
[3]
  max response: 7.07% (inactive)
[4]
  max response: -1.91% (inactive) and -6.06% (inactive)
[5]
  outcome: inactive

## C=CCc1ccc(O)c(OC)c1
[1]
  Potency: inactive
[2]
  max response: -2.21% (inactive) and -7.34% (inactive)
[3]
  max response: 4.9% (inactive)
[4]
  max response: -4.89% (inactive) and -5.68% (inactive)
[5]
  outcome: inactive

## CN(C)C(=S)SC(=S)N(C)C
[2]
  max response: 4.33% (inactive)
[5]
  outcome: inactive

## CN(C)/N=N/c1nc[nH]c1C(N)=O
[1]
  Potency: inactive
[2]
  max response: -9.97% (inactive)
[3]
  max response: 5.22% (inactive)
[4]
  max response: 4.22% (inactive)
[5]
  outcome: inactive

## COC(=O)[C@H]1[C@H]2C[C@H]3c4[nH]c5ccccc5c4CCN3C[C@H]2CC[C@@H]1O
[6]
  outcome: inactive
[7]
  outcome: inactive
[3]
  max response: 13.2% (inactive) and 17.2% (inactive)

## Oc1c(Cl)cc(Cl)cc1Sc1cc(Cl)cc(Cl)c1O
[1]
  Potency: inactive
[3]
  max response: 20.1% (inactive)
[5]
  outcome: inactive

## O=C(O)c1cc2cc(Cc3cccnc3)ccc2o1
[6]
  outcome: inactive
[7]
  outcome: inactive
[3]
  max response: 2.09% (inactive) and 51.2% (inactive)

## CNCCC(Oc1ccccc1C)c1ccccc1 (configuration not stated)
[6]
  outcome: inactive
[7]
  outcome: inactive
[3]
  max response: 9.68% (inactive)

## C1CCc2nnnn2CC1
[6]
  outcome: inactive
[7]
  outcome: inactive
[3]
  max response: -4.71% (inactive)

## Oc1ccc(Cl)c2cccnc12
[3]
  Potency: 7.94 µM (active)

## CCn1cc(C(=O)O)c(=O)c2cnc(N3CCCC3)nc21
[3]
  max response: -1.94% (inactive)

## CCCCCCCCCCCCCCCCOP(=O)([O-])OCC[N+](C)(C)C
[3]
  max response: -10.8% (inactive)

## C[C@H]1[C@H](NC(=O)/C(=N/OC(C)(C)C(=O)O)c2csc(N)n2)C(=O)N1S(=O)(=O)O (stereo in doubt)
[3]
  max response: -0.904% (inactive)

## CC(=O)[C@H]1CC[C@H]2[C@@H]3C[C@H](C)C4=CC(=O)CC[C@]4(C)[C@H]3[C@@H](O)C[C@]12C
[3]
  max response: 9.78% (inactive)

## CCCn1c(=O)[nH]c(=O)c2[nH]cnc21
[6]
  outcome: inactive
[7]
  outcome: inactive
[3]
  max response: 20.2% (inactive) and 5.21% (inactive)

## C[C@]12C=CC(=O)C=C1[C@@H](F)C[C@@H]1[C@@H]2[C@@H](O)C[C@@]2(C)[C@H]1CC[C@]2(O)C(=O)CO
[3]
  max response: -0.315% (inactive) and -15.3% (inactive)

## CCCCC(=O)O[C@]1(C(=O)CO)CC[C@H]2[C@@H]3CCC4=CC(=O)CC[C@]4(C)[C@H]3[C@@H](O)C[C@@]21C
[3]
  max response: 5.31% (inactive)

## C[N+]1(CCCCC[N+]2(C)CCCC2)CCCC1
[6]
  outcome: inactive
[7]
  outcome: inactive
[3]
  max response: 12.3% (inactive) and 19.3% (inactive)

## CCN1CCCC1=O
[3]
  max response: 5.59% (inactive)

## CC(=O)OCC(=O)[C@@]1(O)CC[C@H]2[C@@H]3CCC4=CC(=O)C=C[C@]4(C)[C@H]3[C@@H](O)C[C@@]21C
[3]
  max response: -0.763% (inactive)

## COc1cc2c(cc1O)CC[C@@H]1[C@@H]2CC[C@]2(C)[C@@H](O)CC[C@@H]12
[6]
  outcome: inactive
[7]
  outcome: inactive
[3]
  max response: -20.1% (inactive) and 26.1% (inactive)
[8]
  remaining parasite growth % (stronger effect = lower value): 90.1% and 79.2%
[9]
  activity, percent of control: 93.6% and 83.5%
[10]
  remaining proliferation (% of control), lower = more inhibition: 93.9% and 38.4%

Reference: PubChem BioAssay (NCATS)
